From PubChem BioAssay AID504408 (Broad Institute, 2011)
In all, about 300,000 compounds went through this assay and about 5,200 (1.7%) were called active.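 The calls were made as follows: active = mean replicate activation of at least 50% with a set share of replicates each reaching 50%; inconclusive = only one of those two conditions met; inactive = mean below 50% and too few replicates reaching it.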 Shown is part of a subset that was picked to be rich in actives.

Experiment: HSF-1 response element luciferase induction – NIH3T3-HGL cells, MG132 stress, luminescence, single point, primary screen (AID 504408);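 also: 0% = median of the neutral control wells and 100% = twice that signal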
Conditions: NIH3T3-HGL HSF-1 luciferase reporter, MG132, 8 h; at 9 µM; stronger effect = higher value; 100% = twice DMSO control signal

Row | SMILES | activation
1 | CCOc1ncccc1C(=O)NNC(=O)c1cccc(S(=O)(=O)Nc2ccccc2OC)c1 | -1.67% (inactive)
2 | CN(C)CCCN(C(=O)c1ccc(S(=O)(=O)N2CCCCCC2)cc1)c1nc2cc3c(cc2s1)OCCO3 | -46.2% (inactive)
3 | COc1cc(/C=C(\C#N)c2nc3ccccc3[nH]2)ccc1O | 20.9% (inactive)
4 | Cc1nc(-c2ccc(Cl)cc2)sc1C(=O)NN | -2.26% (inactive)
5 | COc1ccc(NC(=O)c2cc(-c3cc(OC)c(OC)c(OC)c3)nc3ccccc23)c(OC)c1 | -3.17% (inactive)
6 | Cc1nn(-c2ccccc2)c(Cl)c1/C=N/NC(=O)c1nn(C)cc1[N+](=O)[O-] | 125% (active)
7 | COc1ccc(OCCCON2C(=O)c3ccccc3C2=O)cc1 | 3.41% (inactive)
8 | COc1ccc(C2=NN(C(C)=O)C(c3ccccc3)C2)cc1 (stereo not given) | 21.6% (inactive)
9 | COCCn1c(SCC(=O)Nc2ccccc2F)nc2c(c1=O)SCC2 | 54.8% (active)
10 | O=C(Nc1ccccc1)c1ccco1 | 11.5% (inactive)
11 | Cc1cc(Nc2ccc(Br)cc2)nc2ccccc12 | 0.857% (inactive)
12 | Cc1ccc(NC(=S)NCCc2ccc(Cl)cc2)c(C)c1 | 21.9% (inactive)
13 | CC(=O)Cn1ncc(N2CCOCC2)c(Br)c1=O | -14.8% (inactive)
14 | Cc1ccc(SCCC(=O)Nc2cc(C)on2)cc1 | -5.42% (inactive)
15 | O=C(Cc1ccc(Br)cc1)NCCc1ccccc1 | 18.4% (inactive)
16 | COc1ccc(F)cc1S(=O)(=O)NCC(c1ccc2c(c1)OCO2)N1CCN(C)CC1 (stereo not given) | 7.05% (inactive)
17 | Cc1ccc(Nc2nc(-c3ccc(O)cc3O)cs2)nc1 | -44.2% (inactive)
18 | COc1ccc(C(=O)c2c3ccc([N+](=O)[O-])cc3[n+]([O-])n2CCCN)cc1 | 11.6% (inactive)
19 | COc1cccc(NC(=O)CN(C)C(=O)CSCc2nc3scc(-c4cccs4)c3c(=O)[nH]2)c1 | 0.833% (inactive)
20 | COc1ccc(-c2cn(-c3ccc(OC)cc3)c(=S)[nH]2)cc1 | 56.7% (active)
21 | COc1ccc(C(=O)CCc2ccccc2O)c(OC)c1 | 58% (active)
22 | C#CCOc1ccccc1/C=C1/C(=O)ON=C1C | -2.14% (inactive)
23 | CSc1ccc(/C=C2\NC(=O)NC2=O)cc1 | 20.8% (inactive)

Row | SMILES | activation
24 | O=C(NN1CCOCC1)c1cccc(F)c1 | 13.3% (inactive)
25 | CC(OC(=O)CNC(=O)c1cccc(F)c1)C(=O)NC1CCCCC1C (stereo not given) | -3.7% (inactive)
26 | Cc1ccc(S(=O)(=O)N(Cc2cccc([N+](=O)[O-])c2)C(=O)N2CCN(C)CC2)cc1 | 17.1% (inactive)
27 | CCc1ccc(C2C(C#N)=C(N)Oc3n[nH]c(CC(=O)OC)c32)cc1 (stereo not given) | 3.08% (inactive)
28 | Cc1cn(COC/C=C/c2ccccc2)c(=O)[nH]c1=O | -6.12% (inactive)
29 | COc1ccc(C(=O)NCC2CCCN2S(=O)(=O)c2cccs2)cc1OC (stereo not given) | -9.4% (inactive)
30 | CCN(CC(=O)NCc1cccs1)C(=O)c1ccc(OC)c(S(=O)(=O)N2CCOCC2)c1 | -5.75% (inactive)
31 | CCOc1ccc(CCNC(=O)COC(=O)c2c(OC)cccc2OC)cc1OCC | -2.88% (inactive)
32 | CCc1nnc(SCc2cccc(F)c2)nc1CC | -33.8% (inactive)
33 | CCOc1ccc(NC(=O)CSc2nc3ccccc3c(=O)n2Cc2cccs2)cc1 | -10.7% (inactive)
34 | COc1ccc(NC(=O)CN(C)C(=O)Cc2coc3cc(C)c(C)cc23)cc1 | -0.425% (inactive)
35 | COc1ccc(C2=NN(C(=O)c3cccnc3)C(c3ccccc3)C2)cc1 (stereo not given) | 4.6% (inactive)
36 | COc1cc(C(=O)N(C)Cc2cccc(OC)c2OC)ccc1OCC(=O)Nc1cccc(C(F)(F)F)c1 | -3.36% (inactive)
37 | COC(=O)c1ccc(COC(=O)C2CCN(S(=O)(=O)c3c(Cl)cccc3Cl)CC2)o1 | -1.35% (inactive)
38 | COc1ccc(OCC(=O)Nc2nnc(-c3ccco3)s2)cc1 | 3.21% (inactive)
39 | CC1=NOC(=O)/C1=C\c1ccccc1 | 54.7% (active)
40 | CCOc1ccc(S(=O)(=O)Nc2ccc(C(=O)NCCCN3CCCC3=O)cc2)cc1 | 4.33% (inactive)
41 | Cc1csc2nc(O)c(C(=O)NCCN3CCOCC3)c(=O)n12 | -6.85% (inactive)
42 | Clc1ccc(-c2csc(-c3ccncc3)n2)cc1 | 58% (active)
43 | CCOc1ccc(NC(=S)N2CCC(N(C)CC3CCCO3)CC2)cc1 (stereo not given) | -6.15% (inactive)
44 | COc1cc(/C=N\Nc2ccc([N+](=O)[O-])cn2)ccc1OCC(=O)O | 0.194% (inactive)
45 | CCN(C(=O)COC(=O)/C=C/c1nc2ccccc2s1)C1CCS(=O)(=O)C1 (stereo not given) | 16.8% (inactive)
46 | Cc1noc(C)c1COc1ccc2ccc(=O)oc2c1 | 0.156% (inactive)

Row | SMILES | activation
47 | CN(C)CCn1c2c(c(SCC(=O)NCc3ccccc3)nc1=O)CCC2 | 4.29% (inactive)
48 | c1ccc(-n2ncc3c(N4CCCC4)ncnc32)cc1 | 41.2% (inactive)
49 | CCC(C)N(C(=O)Cn1nc(C)c([N+](=O)[O-])c1C)C1CCS(=O)(=O)C1 (stereo not given) | -1.43% (inactive)
50 | Cc1ccc(-c2csc(-c3cc(C)on3)n2)cc1 | 28.5% (inactive)
51 | COc1cc2ccccc2cc1C(=O)Nc1ccc(N2CCOCC2)cc1 | 4.47% (inactive)
52 | Cn1nc(C(F)(F)F)cc1-c1ccc(/C=C(\C#N)C(=O)c2cccc(C(F)(F)F)c2)s1 | 65.6% (active)
53 | COc1cccc(C(=O)NCCS(=O)(=O)NCC2CCCO2)c1 (stereo not given) | -6.64% (inactive)
54 | COc1ccc(-c2cc(C(F)(F)F)nc(SCC(=O)Nc3ccc4c(c3)OCO4)n2)cc1OC | 12.6% (inactive)
55 | CCCCn1c(N)c(N(CCOC)C(=O)c2cccc(S(=O)(=O)N(C)c3ccccc3)c2)c(=O)[nH]c1=O | 0.234% (inactive)
56 | CC(C)n1c(COc2ccccc2)nc2ccccc21 | 12.3% (inactive)
57 | CC(/C=N/NC(=O)c1cc(-c2ccc3ccccc3c2)n[nH]1)=C\c1ccco1 | 71.5% (active)
58 | CN(C)S(=O)(=O)c1ccc(N2CCCC2)c(C(=O)Nc2ccc(Br)cc2F)c1 | 14.1% (inactive)
59 | c1c2c(cc3sc(N4CCCCC4)nc13)OCCO2 | -56.8% (inactive)
60 | COc1ccc(C(=O)OCC(=O)c2ccc(Cl)s2)c(OC)c1OC | 3.84% (inactive)
61 | COc1ccccc1C(=O)Nc1cccc(C(=O)N2CCOCC2)c1 | 8.16% (inactive)
62 | COc1ccc(C(=O)Nc2ccccc2C(=O)NCc2ccco2)cc1 | 10.2% (inactive)
63 | Cc1c(C)n2c(SCC(=O)NC3CCCC3)nnc2[nH]c1=O | -15.2% (inactive)
64 | Cc1nc(C)c(C(=O)N(c2ccc(C)c(C)c2)C(C(=O)NCc2ccco2)c2ccccc2)s1 (stereo not given) | -5.39% (inactive)
65 | O=C(/C=C/c1ccc([N+](=O)[O-])o1)NNC(=O)c1ccc(F)cc1 | 71.3% (active)
66 | N#CCCN(C(=O)COC(=O)C1CCN(c2ccc(C(F)(F)F)cn2)CC1)c1ccc(F)cc1 | 9.78% (inactive)
67 | CCOC(=O)c1sc(-c2cccc([N+](=O)[O-])c2)cc1N | 24.4% (inactive)
68 | CCCCOC(=O)CCCc1ccc([N+](=O)[O-])cc1[N+](=O)[O-] | 65% (active)
69 | CCC(c1nnnn1Cc1ccco1)N(Cc1cc2cc(OC)ccc2[nH]c1=O)C1CCCCC1 (stereo not given) | 136% (active)

Row | SMILES | activation
70 | CN1C(C(=O)NCc2ccco2)CC2Cn3c(nc4ccccc43)C21 (stereo not given) | -8.57% (inactive)
71 | COc1ccc(Cl)cc1NC(=O)CN(C)C(=O)CCCc1c[nH]c2ccccc12 | 60.8% (active)
72 | Cc1ccccc1OCC(=O)NNC(=O)c1ccc(-n2cncn2)c([N+](=O)[O-])c1 | 4.89% (inactive)
73 | Cc1cc(=O)[nH]c(SCC(=O)Nc2ccc(Br)cc2)n1 | 2.91% (inactive)
74 | Oc1ccccc1C1=NN(c2ccccc2)C(c2ccccc2)C1 (stereo not given) | 0.471% (inactive)
75 | COc1ccc(/C=C/C(=O)c2ccc(NS(=O)(=O)c3ccc(C)cc3)cc2)cc1O | 200% (active)
76 | COc1ccc(C2CC(c3ccc([N+](=O)[O-])cc3)=NN2C(C)=O)cc1 (stereo not given) | 22% (inactive)
77 | NS(=O)(=O)c1ccc(CCNC(=O)CN2C(=O)c3ccccc3S2(=O)=O)cc1 | -4.15% (inactive)
78 | O=C(Nc1ccccc1)c1nnsc1S(=O)(=O)c1ccc(Cl)cc1 | 79.4% (active)
79 | CC1CCCCC1NC(=O)c1cc(=O)[nH]c2ccccc12 (stereo not given) | 1.85% (inactive)
80 | CC(=O)c1ccc(NC(=O)C2CCCN2S(=O)(=O)c2cccs2)cc1 (stereo not given) | -4.67% (inactive)
81 | COc1ccc(Cl)cc1C=CC=NNC(=O)c1ccncc1 | 5.04% (inactive)
82 | COc1ccc(NC(=O)CN(C)C(=O)/C=C/c2cn(Cc3ccccc3)nc2-c2cccnc2)cc1 | 1.78% (inactive)
83 | COc1cccc(/C=C/C(=O)OCC(=O)N2CCCc3ccccc32)c1 | -15.2% (inactive)
84 | NC(=O)c1ccccc1N=Cc1ccc2ccccc2c1 | 75.3% (active)
85 | COc1ccc(C(C(=O)NCC2CCCO2)N(C(=O)Cn2nnc3ccccc32)c2ccc(NC(C)=O)cc2)cc1OC (stereo not given) | 84% (active)
86 | CC(Oc1ccc(F)cc1)C(=O)Nc1cc(S(=O)(=O)N2CCOCC2)ccc1N1CCN(C)CC1 (stereo not given) | -1.39% (inactive)
87 | COc1ccc(C(=NN)c2ccc(OC)cc2)cc1 | 29.3% (inactive)
88 | CC1CCN(C(=O)c2cccc(S(=O)(=O)N3CCCc4ccccc43)c2)CC1 | 9.01% (inactive)
89 | O=C(COc1coc(CN2CCN(c3ccccc3)CC2)cc1=O)N1CCc2ccccc21 | 1.05% (inactive)
90 | Cc1ccc(C2(C)NC(=O)N(CC(=O)Nc3ccccc3C(=O)N3CCCCC3)C2=O)cc1 (stereo not given) | 20.7% (inactive)
